Laboratory results from ChEMBL document CHEMBL3988442, “University of Dundee, Small-Polar-MMV Screening Library” (2021).

These compounds were tested against T1, Aspartate--tRNA(Asp/Asn) ligase (Mycobacterium tuberculosis (strain ATCC 25618 / H37Rv)) (UniProt P9WFW3) (assay: Assay for Asp RNA synthetase-1 from Mycobacterium tuberculosis). Settings: 30 µM.
T1 sequence (whole entry): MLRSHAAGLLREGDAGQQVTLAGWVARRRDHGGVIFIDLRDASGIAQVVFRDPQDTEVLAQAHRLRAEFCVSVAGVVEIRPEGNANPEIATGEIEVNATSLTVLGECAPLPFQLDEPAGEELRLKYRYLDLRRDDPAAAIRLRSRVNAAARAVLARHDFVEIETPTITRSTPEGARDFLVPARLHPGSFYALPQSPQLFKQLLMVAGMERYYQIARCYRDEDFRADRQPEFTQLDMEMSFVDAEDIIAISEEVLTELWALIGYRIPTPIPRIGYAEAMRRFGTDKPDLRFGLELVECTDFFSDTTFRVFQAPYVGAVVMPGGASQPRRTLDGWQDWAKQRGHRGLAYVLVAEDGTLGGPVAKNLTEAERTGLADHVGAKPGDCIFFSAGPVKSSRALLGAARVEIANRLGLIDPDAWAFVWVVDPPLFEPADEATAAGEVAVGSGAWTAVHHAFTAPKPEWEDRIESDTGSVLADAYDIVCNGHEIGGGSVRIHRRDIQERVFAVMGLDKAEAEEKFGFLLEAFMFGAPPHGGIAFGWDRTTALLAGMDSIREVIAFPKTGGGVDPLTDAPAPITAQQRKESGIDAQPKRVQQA
Assay type: functional
Design: scale not given: in the data most compounds retested in dose-response had high values

| SMILES | Percent Effect [%] |
| --- | --- |
| CC(C)Oc1ccc(CSc2nnc(CN3CCCC3=O)o2)cc1 | -7.23 |
| Cc1nnsc1C(=O)N1CCC2(CC1)c1nc[nH]c1CCN2CC(C)C | -1.53 |
| Cc1ccc(C(=O)N2Cc3ccccc3C2)cc1N1CCNC1=O | -0.287 |
| CCCc1nc(N2Cc3cnn(Cc4ccc(F)cc4)c3C2)no1 | -0.77 |
| CCC(O)CNC(=O)C1(N(C)Cc2ccccc2)Cc2ccccc2C1 (stereo unspecified) | 2.72 |
| CSC(C)(C)CNC(=O)NC1CCN(C)CC1 | -4.75 |
| COCCc1noc(CN(C)C2CCCN(c3ccc(C)nn3)C2)n1 (stereo unspecified) | 0.172 |
| CCCC(=O)NCc1cc(Br)c(OC)c(OC)c1 | -0.862 |
| O=C(O)c1ccc(F)c(S(=O)(=O)Nc2c(F)cccc2-n2cccn2)c1 | -1.78 |
| Cc1nccn1CCC1CCCCN1Cc1ccncc1 (stereo unspecified) | -1.16 |
| N#Cc1cn(CC(=O)NC2CC2)c2ccc(Br)cc2c1=O | 0.517 |
| N#Cc1ccc(C2CC(=O)Nc3c2cnn3C2CCCC2)cc1 (stereo unspecified) | -5.3 |
| CC(C)c1nccn1CCCNC(=O)c1ccc(-c2cncnc2)nc1 | -1.78 |
| CCS(=O)(=O)c1ccc(N2CCC(NC(C)=O)CC2)cc1 | 1.78 |
| COc1cccc(Cc2nnc(SC3CCOC3=O)o2)c1 (stereo unspecified) | -2.01 |
| CC(O)CN1CCN(C(=O)c2cnn(-c3ccccc3F)c2)CC1 (stereo unspecified) | -2.52 |
| Cc1nn(C)c(C)c1C1COCCN1c1ncnc2sccc12 (stereo unspecified) | 0.54 |
| Cc1cc(C2CCCN2C(=O)NCc2cccc(F)c2)on1 (stereo unspecified) | -1.23 |
| O=S(=O)(Cc1ccccc1F)NCCN1CCOCC1 | -2.93 |
| Cc1ccc(C#N)c(N2CCC(c3nccn3CCN(C)C)CC2)n1 | -1.39 |
| CCCS(=O)(=O)N1CCC(NC(=O)c2ccc(Cl)s2)CC1 | 0.379 |
